Assay results from PubChem BioAssay AID2155 (National Center for Advancing Translational Sciences (NCATS), 2009).
Active and inactive are the calls of the source. Calls follow the shape of the full dose curve.

target: Polyunsaturated fatty acid lipoxygenase ALOX15 (Homo sapiens) (UniProt P16050); assay: Cuvette-Based Assay fo Inhibitors of 15-hLO-1 (15-human lipoxygenase 1): Series 1 - Round 1; details: purified 15-hLO-1, cuvette UV 234 nm product formation
Description: Assay Provider: Holman, T.R., University of California, Santa Cruz Screening Center PI: Austin, Christopher P. Screening Center: NIH Chemical Genomics Center Human lipoxygenase 15hLO-1 is a member of the closely related lipoxygenase family of enzymes which catalyze the site-specific oxidation of arachidonic acid to various hormone precursor molecules and as such is a candidate for drug development in a variety of disease areas, such as cancer and inflammation. The enzyme activity of 15hLO-1 was determined by a direct measurement of product formation by monitoring the absorbance at 234 nm in a 2 mL cuvette. IC50 values of inhibitors were obtained by measuring the enzymatic rate at a variety of concentrations (Carroll et al, Segraves et al). A purified preparation of human 15hLO-1 was supplied by Professor Ted Holman, University of California, Santa Cruz. This assay is includes some confirmation and follow-up compounds for related primary screening assay AID 887. The follow-up compounds focus on analogues of current lead 15hLO-1 inhibitor series.
For control experiments, 2 mL of substrate buffer (7 uM arachidonic acid / 25 mM HEPES / 0.01% (v/v) Triton X-100, pH 7.5) was aliquoted in a cuvette with a magnetic stir bar. After equilibrium was ensured, an aliquot of inhibitor solvent was added (DMSO or MeOH), and equilibrium was once again assured. The reaction was started by adding enzyme to the cuvette and the reaction was followed until completed. The inhibition experiments were performed as above, except the actual inhibitory compound was added instead of vehicle. To achieve an IC50, typically 5 concentrations of the inhibitor were studied. If the inhibitor concentration was constant, then five different reaction volumes were used. Step \ Parameter \ Value \ Description 1; UV-Vis; 234 nm; Equilibration 2; Reagent; 2 mL; Substrate buffer 3; UV-Vis; 234 nm; Equilibration 4; Reagent; varies; Compound 5; UV-Vis; 234 nm; Equilibration 6; Reagent; 50-200 nM; Enzyme 15hLO-1 7; UV-Vis; 234 nm; Enzymatic reaction Step \ Notes 1. Blank cuvette to air. 2. 7 uM AA, 25 mM HEPES, 0.01% Triton X-100, pH 7.5. 3. No change in absorbance ensured. 4. Compound vehicle or compound in various concentrations depending on potency. 5. No change in absorbance ensured. 6. Enzyme concentration to achieve reaction rate between 0.02 and 0.04 AU/s. 7. Enzymatic reaction visualized until completion.

Sequence of Polyunsaturated fatty acid lipoxygenase ALOX15 (Homo sapiens) (P16050 whole entry, looked up): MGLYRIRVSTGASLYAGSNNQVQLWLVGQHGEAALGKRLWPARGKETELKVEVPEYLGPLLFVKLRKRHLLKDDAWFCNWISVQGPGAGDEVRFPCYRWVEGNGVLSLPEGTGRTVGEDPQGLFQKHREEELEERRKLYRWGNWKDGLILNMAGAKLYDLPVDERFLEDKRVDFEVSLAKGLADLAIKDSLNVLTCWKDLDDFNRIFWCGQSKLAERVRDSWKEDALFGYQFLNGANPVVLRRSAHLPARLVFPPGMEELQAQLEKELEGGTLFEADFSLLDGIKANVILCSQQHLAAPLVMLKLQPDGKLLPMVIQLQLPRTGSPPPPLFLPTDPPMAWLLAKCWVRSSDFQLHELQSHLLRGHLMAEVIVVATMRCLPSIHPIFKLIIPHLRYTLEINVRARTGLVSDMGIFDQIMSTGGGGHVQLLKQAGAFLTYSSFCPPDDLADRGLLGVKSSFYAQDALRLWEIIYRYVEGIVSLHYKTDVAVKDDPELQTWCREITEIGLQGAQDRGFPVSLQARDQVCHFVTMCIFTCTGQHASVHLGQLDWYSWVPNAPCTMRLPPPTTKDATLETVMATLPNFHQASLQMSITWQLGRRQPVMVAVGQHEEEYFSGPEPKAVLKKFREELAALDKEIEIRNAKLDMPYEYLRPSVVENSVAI

Potency, active:
O=C(OCC#CCSc1nnc(-c2cccc3ccccc23)o1)c1cnc[nH]1 1000 nM, O=C(OCC#CCNc1nnc(-c2cccc3ccccc23)o1)c1cccs1 1000 nM, N#Cc1nc(-c2cccc3ccccc23)oc1NCC#CCOC(=O)c1cccs1 25000 nM, O=C(OCC#CCSc1nnc(-c2cccc3ccccc23)o1)c1ccc(Br)cc1 16 nM, O=C(NCC#CCSc1nnc(-c2cccc3ccccc23)o1)c1cccs1 1000 nM, O=C(OCC#CCSc1nnc(-c2cccc3ccccc23)s1)c1cccs1 25000 nM, O=C(OCC#CCSc1nnc(-c2cccc3ccccc23)o1)c1ccc(Cl)cc1 18 nM, COc1ccc(C(=O)OCC#CCSc2nnc(-c3cccc4ccccc34)o2)cc1 22 nM, CC(C)Nc1oc(-c2cccc3ccccc23)nc1C#N 190 nM, OCC#CCSc1nnc(-c2cccc3ccccc23)o1 1000 nM, C=CCNc1nnc(-c2cccc3ccccc23)o1 1000 nM
